TRHR PAM = qHTS for Small Molecule Agonists and Allosteric Enhancers of Human TRH Receptor: Primary Screen for Enhancers; AID 493056, 2011; TRHR cells, fluo-8 calcium fluorescence, EC20 TRH enhancement; 0.66% of 360,000 active; enhancement, % at 2 µM; Thyrotropin-releasing hormone receptor (Homo sapiens), P34981; in the data active = enhancement above about 30%
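TRHR-expressing cells loaded with fluo-8 calcium dye were read kinetically (ex 480/em 530) during compound addition, then stimulated with an EC20 of TRH (10 nM final). Enhancement of the Gq-mediated intracellular calcium response was scored.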
D1 PAM = Potentiators of Human D1 Dopamine Receptor: qHTS. D(1A) dopamine receptor (Homo sapiens), P21728. HEK293 TREx D1 cells, calcium flux, dopamine EC20 potentiation. potentiation, % at 10 µM. 0.036% of 360,000 active. AID 504651, 2011; in the data active = potentiation above about 30%
Target sequence (P21728 whole entry, looked up): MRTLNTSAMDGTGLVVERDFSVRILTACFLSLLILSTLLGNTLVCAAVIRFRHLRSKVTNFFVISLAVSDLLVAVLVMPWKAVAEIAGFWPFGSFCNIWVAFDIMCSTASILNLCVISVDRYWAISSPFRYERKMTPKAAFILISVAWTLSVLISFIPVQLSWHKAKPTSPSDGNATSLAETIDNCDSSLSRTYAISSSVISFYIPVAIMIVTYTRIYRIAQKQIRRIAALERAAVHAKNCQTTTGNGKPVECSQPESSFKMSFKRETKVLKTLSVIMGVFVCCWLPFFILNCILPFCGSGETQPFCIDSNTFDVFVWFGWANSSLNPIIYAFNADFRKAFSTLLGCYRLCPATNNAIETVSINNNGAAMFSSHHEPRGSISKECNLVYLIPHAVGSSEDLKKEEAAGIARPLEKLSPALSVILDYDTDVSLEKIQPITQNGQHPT
D1 antagonist = Antagonist of Human D 1 Dopamine Receptor: qHTS; AID 504652, 2011; D(1A) dopamine receptor (Homo sapiens), P21728; 3.2% of 360,000 active; activity change, negative = inhibition, % at 10 µM; HEK293 TREx D1 cells, calcium flux, dopamine EC80; stronger effect = lower value; in the data active = activity change below about -30%
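Inducible Hek293 Trex D1 cells (tetracycline, overnight, 30 C). Calcium dye 30–90 min RT. Antagonist mode: EC80 dopamine added after 180 s compound read.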
D1 agonist = Allosteric Agonists of the Human D1 Dopamine Receptor: qHTS; D(1A) dopamine receptor (Homo sapiens), P21728; HEK293 T-REx D1 cells, calcium flux, agonist mode; activation, % at 2 µM; 1% of 360,000 active; AID 504660, 2011
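Tetracycline-induced HEK293 TREx D1 cells, force-coupled to calcium signalling, were dye-loaded with a no-wash calcium kit. Compound was pin-added after a 10 s baseline. Fluorescence was read kinetically at 1 cycle/s for 180 s, with calcium rises flagged as agonism.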
TRHR agonist = qHTS for Small Molecule Agonists and Allosteric Enhancers of Human TRH Receptor: Primary Screen for Agonists | activation, % at 2 µM | AID 493084, 2011 | 0.18% of 360,000 active | TRHR cells, calcium flux fluo-8, FDSS agonist mode
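Fluo-8-loaded TRHR cells; 10 s baseline, compound added, kinetic Ca2+ fluorescence read 1/s, agonist mode.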
A number is an active result; . = inactive; / = no result given. Rows were chosen to be rich in hits. Some 4.7% of all compounds tested hit in one or more screens of this group. Rule as the data show it, unless noted: active = activation above about 30%; inactive = the rest.

SMILES	TRHR PAM	D1 PAM	D1 antagonist	D1 agonist	TRHR agonist
COc1ccc(N(CC(=O)Nc2nccs2)S(=O)(=O)c2c(C)nn(C)c2C)cc1	.	.	-55	.	.
CCc1cccc(NC(=O)CC(c2ccc(OC)cc2)N2Cc3ccccc3C2=O)c1 (stereo not given)	.	.	.	.	.
CCn1ccnc1CN(C)C(=O)c1cc(COc2ccccc2SC)on1	.	.	.	.	.
Cc1ccc(C)c(N2CCN(C(=O)c3cc(C)nc4c3c(C)nn4-c3ccccc3)CC2)c1	.	.	.	.	.
COc1ccc(O)c(CN2CCCC(C(=O)Nc3cccc(-n4cccn4)c3)C2)c1 (stereo not given)	.	.	-68	.	.
Cc1cc(C)nc(CCNC(=O)c2cc(COc3ccc(F)cc3Cl)on2)n1	.	.	.	.	.
COc1ccc(S(=O)(=O)N2CCC(O)(c3ccc(Cl)cc3)CC2)cc1OC	.	.	.	.	.
Cc1ccccc1OCC(=O)OCC(=O)Nc1cc(S(=O)(=O)N2CCCCC2)ccc1Cl	.	.	-96	.	.
CCCCn1c(N)c(N(CC)C(=O)c2cccc(OC)c2)c(=O)[nH]c1=O	.	.	-31.5	.	.
NC(=O)c1ccccc1NC(=O)Nc1cccc(Cl)c1	.	.	-42	.	.
Cc1cccc(NC(=O)CSc2nnc(-c3cc(C)n(-c4ccccc4)c3C)o2)c1C	.	.	.	.	.
CC(=O)c1cccc(NC(=O)Cn2c(=O)c(CNc3ccc(C)cc3)cc3cc4c(cc32)OCCO4)c1	.	.	.	.	.
Cc1cccc(CNC(=O)C2CCN(c3nc4ccc(Cl)cc4[nH]3)CC2)c1	.	.	.	42	.
COc1ccc(C2c3c(n(C)c4ccccc34)C(=O)N2CC(=O)Nc2ccc(Cl)cc2)cc1 (stereo not given)	.	.	.	.	.
COc1ccc(OC)c(-c2csc(NC(=O)Cc3ccccc3OC)n2)c1	.	/	.	.	.
Cc1cc(Br)ccc1NC(=O)CN(C)C(=O)c1ccc(-n2cncn2)c([N+](=O)[O-])c1	.	/	-40.7	.	.
COc1ccc(C(C)C)cc1S(=O)(=O)NCCc1c(C)[nH]c2ccc(C)cc12	.	.	.	.	.
CCN(CC)CCCNC(=O)c1cc(-c2ccc(O)cc2)on1	.	.	-43.6	.	.
COC(=O)CSc1nc2ccc(C)cc2[nH]1	.	.	-36.3	.	.
COc1ccc(C(=O)N2CCN(C(=O)c3ccc(-c4ccccc4)cc3)CC2)cc1OC	.	.	.	.	.
O=C(COc1ccc(C(=O)c2ccccc2)cc1)NC1CCCCCC1	.	.	.	.	.
CC(NC(=O)c1sc2ncccc2c1-n1cccc1)c1ccccc1 (stereo not given)	.	.	.	.	.
NS(=O)(=O)c1ccc(Nc2nc(-c3ccc4ccccc4c3)cs2)cc1	.	.	.	.	.
Cc1cnc(C(=O)OCC(=O)Nc2cccc(S(=O)(=O)N3CCCCC3)c2)cn1	.	.	.	.	.
CCCCCOc1ccc(C(=O)N(Cc2ccccc2)C2CCS(=O)(=O)C2)cc1 (stereo not given)	.	.	.	.	.
SMILES	TRHR PAM	D1 PAM	D1 antagonist	D1 agonist	TRHR agonist
CN1CCN(c2nc(-c3cccnc3)nc3scc(-c4ccccc4)c23)CC1	.	.	.	.	.
COc1cc(Cl)c(C)cc1NC(=O)CC(c1ccc(F)cc1)N1Cc2ccccc2C1=O (stereo not given)	.	.	.	.	.
COc1ccc2[nH]cc(CCNC(=O)Cc3ccc(Br)cc3)c2c1	.	.	.	.	.
S=C(Nc1ccc(Cl)c(Cl)c1)NC1CCN(Cc2ccccc2)CC1	.	.	-43	47	.
O=C(Nc1ccccc1N1CCOCC1)c1cccnc1	.	.	-79	.	.
Cc1nn(-c2ccccc2)c2c1cc1c(=O)n(C)c(=O)nc-1n2-c1cccc(Cl)c1	.	.	.	.	.
Cc1ccc2nc(/C(C#N)=C/c3ccc(O)c(O)c3)[nH]c2c1	.	.	.	.	.
O=[N+]([O-])c1ccc(-c2ccc(/C=N/O)o2)cc1	.	.	.	.	.
CC(C)(C)CNC(=O)c1ccc2c(c1)S(=O)(=O)c1cc(Cl)ccc1C2=O	.	.	-32.5	.	.

Screening data deposited in PubChem BioAssay by National Center for Advancing Translational Sciences (NCATS).
